Test results taken from PubChem BioAssay (NCI).
This is part of a sample that, as a whole, favours compounds with a hit. Of some 83,000 tested, about 20% had one in any assay.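 Cells were grown in 96-well plates and exposed to the test compound at a single concentration for 48 hours; results are reported as percent growth, with values below 10 considered active.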 Unmarked numbers belong to inactive results. Activity calls are given as the source filed them.

Assays:
Assay in all cases: NCI-60 one-dose screen, 48 h (100 = growth as untreated, 0 = no growth, -100 = all killed)
Details in all cases: 10 µM unless noted
[1] = system: BT-549 breast
[2] = system: MDA-MB-435 melanoma
[3] = system: SW-620 colon
[4] = system: MCF7 breast
[5] = system: HCT-116 colon
[6] = system: HCC-2998 colon
[7] = system: KM12 colon

| SMILES | growth [1] | growth [2] | growth [3] | growth [4] | growth [5] | growth [6] | growth [7] |
| --- | --- | --- | --- | --- | --- | --- | --- |
| CC(C)OC(=O)[C@H](C)N[P@@](=O)(OC[C@@]1(C)O[C@@H](n2cc(F)c(N)nc2=O)C[C@@H]1O[P@](=O)(N[C@@H](C)C(=O)OC(C)C)Oc1ccccc1)Oc1ccccc1 | 75.9% | 86.6% | 61.1% | 50.3% | 88.2% | 46.7% | 76% |
| O=C1c2ccccc2CCc2ccccc21 | 99% | 100% | 99.3% | 94.9% | 98.2% | 97.5% | 102% |
| C/C=C(/C)C(=O)OC1C=C(CO)C(=O)C(OC(=O)C(C)(O)C(C)Cl)C1C(C)C (stereo unspecified) | -9.98% (active) | -23.2% (active) | -45.7% (active) | 8.43% (active) | -56.5% (active) | -76.3% (active) | -45.1% (active) |
| CCCCCCCCCCCCCCCCNC(=O)Nc1ccc(C)c(NC(=O)NCCCCCCCCCCCCCCCC)c1 | 104% | 105% | 107% | 101% | 117% | 110% | 113% |
| COC(=O)c1ccc(C(=Nc2ccc(N(C)C(=O)CN3CCN(C)CC3)cc2)c2c(O)[nH]c3ccc(C(=O)OC)cc23)cc1 | 45.8% | 43.6% | 18.9% | 23.5% | 10.9% | 54.5% | 15.3% |
| CNc1ccc(Nc2ccc(S(=O)(=O)O)cc2)c2c1C(=O)c1ccccc1C2=O | 99.5% | 95% | 112% | 97% | 109% | 112% | 108% |
| O=C(Nc1ccc(Cl)cn1)C1(c2ccccc2)CCCCC1 | 98.4% | 125% | 96.6% | 96.3% | 117% | 99.1% | 101% |
| N=C(N)c1ccc(-c2ccc(-c3ccc(Cl)cc3)s2)s1 | 76.4% | -91.4% (active) | -69.5% (active) | -66% (active) | -98.4% (active) | -74.2% (active) | -85.3% (active) |
| COc1cc(-c2nc3c(c(C)nc4c3nnn4-c3ccccc3)c(=O)o2)cc(OC)c1OC | 105% | 106% | 107% | 97.5% | 99.3% | 130% | 110% |
| COC(=O)c1ccc2[nH]c(O)c(C(=Nc3ccc(N(C)C(=O)CN4CCN(C)CC4)cc3)c3ccc(N)cc3)c2c1 | 81.5% | 90.6% | 70.3% | 40.7% | 41.4% | 108% | 18.4% |
| O=C1C(Br)=CC2C1C1C3CCC3C2(Br)C12OCCO2 (stereo unspecified) | 45.6% | 23.7% | 17.3% | 2.12% (active) | 16.1% | 74.8% | 44.9% |
| CC([C@H]1CC=C2C3CCC4=C[C@@H](N(C)C)CC[C@]4(C)C3CC[C@@]21C)N(C)C (stereo partly specified) | 90.5% | -67.5% (active) | 9.89% (active) | 34.9% | -57% (active) | 49.6% | 30.6% |
| COC(=O)c1ccc2[nH]c(O)c(C(=Nc3ccc(N(C)C(=O)CN4CCN(C)CC4)cc3)c3ccc(C)cc3)c2c1 | -39.5% (active) | 10.3% | -26.5% (active) | -67.8% (active) | -66.1% (active) | 9.34% (active) | -17.3% (active) |
| Clc1ccc(N/N=C(/c2ccccc2)c2ccccn2)nc1 | 55% | 57.3% | 44.8% | -1.28% (active) | 5.31% (active) | 45.1% | 43.2% |
| O=C(NCCNCCO)c1cc([N+](=O)[O-])cc([N+](=O)[O-])c1O | 121% | 104% | 103% | 102% | 103% | 101% | 108% |
| NC(N)=N/N=C/c1cccc(Br)c1 | 87% | 105% | 102% | 90.5% | 92.5% | 101% | 107% |
| CC(=O)Nc1ccc(C(=O)/C=C/c2ccc(N(C)C)cc2)cc1 | 101% | 98.1% | 110% | 78.3% | 102% | 102% | 97.7% |

| SMILES | growth [1] | growth [2] | growth [3] | growth [4] | growth [5] | growth [6] | growth [7] |
| --- | --- | --- | --- | --- | --- | --- | --- |
| CC1=C(C)C(=O)C(C(C)C2=C(C)C(=O)C(C)=C(C)C2=O)=C(C)C1=O | 83.5% | 98.1% | 107% | 102% | 71.2% | 23.4% | 88.8% |
| C=C(C)[C@@H]1CC[C@]2(COC(=O)c3ccccc3C(=O)O)CC[C@]3(C)[C@H](CC[C@@H]4[C@@]5(C)CCCNC(C)(C)[C@@H]5CC[C@]43C)[C@@H]12 | 72.6% | 60.9% | 70.5% | 26.3% | 32.2% | 72.1% | 51.9% |
| O=C1C(=O)c2ccccc2C(O)=C1CCCc1ccc(Oc2ccccc2)cc1 | 60.9% | 45.4% | 39.9% | 83.3% | 22.1% | 103% | 67.3% |
| COc1cc2c(c(OC)c1OC)C(=O)CC(c1cccc(C(=O)Nc3cccc(Br)c3)c1)O2 (stereo unspecified) | 63% | 69.3% | 95.4% | 68.3% | 58.1% | 112% | 71.2% |
| CCOC(=O)C1=C(C(F)(F)F)NC(=O)NC1CN1C(=O)c2ccccc2C1=O (stereo unspecified) | 108% | 108% | 105% | 108% | 112% | 101% | 115% |
| COC(=O)c1ccc2[nH]c(O)c(C(=Nc3ccc(N(C)C(=O)CN4CCN(C)CC4)cc3)c3ccc(CCO)cc3)c2c1 | 20.6% | 60.8% | 27.9% | 26.3% | 9.37% (active) | 53.2% | 18.5% |
| O=C(NCCCl)Nc1nccnc1OCc1ccc(F)cc1 | 88.8% | 107% | 103% | 85.1% | 104% | 113% | 107% |
| COC(=O)c1ccc2[nH]c(O)c(C(=Nc3ccc(N(C)C(=O)CN4CCN(C)CC4)cc3)c3ccc(OC)cc3)c2c1 | 22.5% | 29.6% | 4.33% (active) | 23.9% | 3.03% (active) | 30.8% | 13.1% |
| Cc1ccc(S(=O)(=O)Nc2cccc(Cn3c(=O)[nH]c4ccc(Oc5ncccn5)cc4c3=O)c2)cc1 | 65.2% | -10.1% (active) | 64.8% | 32.5% | 59% | 81.3% | 39.6% |
| Cc1ncc(C(=O)Nc2ccc(CN3CCN(C)CC3)c(C(F)(F)F)c2)cc1C#Cc1c(N)ncc2ccc(F)cc12 | 23.6% | -66.5% (active) | -72.1% (active) | -72.6% (active) | -72% (active) | 39.1% | -80.7% (active) |
| Cc1ccc(C(C)C)c(OCc2ccc(C(=O)N/N=C/c3cccc(O)c3O)cc2)c1 | 36.2% | 55.9% | 47.8% | 15.1% | 20.4% | 45.7% | 36.1% |
| Nc1cc(N)c2nc(-c3ccccc3)c(NCCc3ccc(Cl)c(Cl)c3)nc2c1 | -70.4% (active) | -88.2% (active) | -86.7% (active) | -2.91% (active) | -90.8% (active) | -94.9% (active) | -83.4% (active) |
| Clc1ccc(N/N=C/c2ccccn2)nc1 | 23.4% | 24.4% | 36.7% | 0.994% (active) | 11.1% | 24.5% | 24.9% |
| Cc1ncc(C(=O)Nc2ccc(CN3CCN(C)CC3)c(C(F)(F)F)c2)cc1C#Cc1c(N)ncc2ccccc12 | -96.4% (active) | -92.3% (active) | -60.6% (active) | -71.7% (active) | -88.2% (active) | -89.6% (active) | -68.1% (active) |
| C/C(CCC(=O)O)=N/Nc1ccc([N+](=O)[O-])cc1 | 89.1% | 38.6% | 72.6% | 65.2% | 56.8% | 59.9% | 27.1% |
| Cc1ccc(S(=O)(=O)N/N=C2\CC3CCC2C3)cc1 (stereo unspecified) | 107% | 103% | 106% | 97% | 103% | 120% | 105% |
